This is a sample that favours compounds with a hit; in the whole collection about 10% have one here.
Pf growth 48h – inhibits P. falciparum growth in the first generation, 48 h | Potency, µM (titrated, usually from 28.7 µM), inactives show at the top dose activity change, negative = inhibition, usual class: inhibitors | P. falciparum luciferase growth in erythrocytes, 48 h | actives 5.9% (n = 310,000); active means well fitted inhibition curve with a large enough effect; inconclusive means small, poorly fitted or top-dose-only effect, or another doubt; inactive means no such curve, though single readings can be large or run the other way; further: on the % scale 0 is the no-effect control and ±100 the full control effect
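Luciferase-expressing parasites in RBCs, 2% Hct / 0.1% parasitemia final; RPMI 1640 + 0.5% Albumax; 37 C, 5% CO2, one generation; luminescence read-out, lower signal = inhibition.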
Pf growth 96h – P. falciparum growth inhibition at 96 hours; P. falciparum luciferase reporter growth, 96 h; Potency, µM (series often up to 28.7 µM), inactives show at the highest dose activity change, negative = inhibition, hits mostly inhibitors; actives 6.9% (n = 320,000); AID 504834; active means well fitted inhibition curve with a large enough effect; inconclusive means small, poorly fitted or top-dose-only effect, or another doubt; inactive means no such curve, though single readings can be large or run the other way; further: on the % scale 0 is the no-effect control and ±100 the full control effect
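Plates of compound plus infected erythrocytes (2% hematocrit, 0.05% parasitemia final) incubate 96 hours, 37 C, 5% CO2. Detection reagent added; reduced luminescence from the parasites' luciferase reporter flags inhibition.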
NS1 inh – inhibitors of influenza NS1 protein function; Potency, µM (top dose mostly 46.1 µM), for inactives: top-dose activity, positive = more growth; actives 0.4% (n = 270,000); further: actives are rising curves; nearly all actives have a fitted effect of over 50% in size
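Read-out: OD600 growth recovery of NS1-expressing budding yeast. Cells grown overnight at 30C in -URA glucose medium, washed, resuspended and diluted 1:100 in 2% galactose assay medium, pH 6.0. Same strain lacking NS1 served as positive control.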
SARS PLpro yeast – inhibitors of SARS-CoV papain-like protease in yeast; S. cerevisiae expressing SARS-CoV PLpro, growth rescue; Potency, µM (highest dose often 32.9 µM), inactives show top-dose activity, positive = growth rescue, hits mostly activators; actives 0.19% (n = 330,000); AID 485353; further: 0% is about no effect; nearly all actives have a fitted effect of over 55% in size
* marks the source's active call; other numbers are inactive results; [ ] = dose if it differs, or a comment. Unless noted, the call rests on the fitted dose curve. Potency means the concentration at half of the fitted maximal effect.

CCCn1c(=N)n(CC(O)c2ccco2)c2ccccc21 (stereo not drawn) was read as Pf growth 48h 9%, Pf growth 96h -10%, NS1 inh -1% and SARS PLpro yeast 0%.
`CC(C(=O)c1ccc(Br)cc1)[n+]1cccc2ccccc21` (stereo not drawn) gave Pf growth 48h inconclusive, Pf growth 96h 0%, NS1 inh -7% and SARS PLpro yeast -4%.
O=C1Nc2ccccc2C1(O)Cc1ccncc1 (stereo not drawn) was read as Pf growth 48h 12%, Pf growth 96h 9.3µM*, NS1 inh 1% and SARS PLpro yeast 2%.
`O=C(C[n+]1ccccc1)N/N=C/c1cc(Br)cc(Br)c1O` gave Pf growth 48h inconclusive, Pf growth 96h inconclusive, NS1 inh -102% and SARS PLpro yeast -3%.
COc1ccc(-c2csc(C3=C(O)CN(C(C)C)C3=N)n2)cc1OC was read as Pf growth 48h 10µM*, Pf growth 96h inconclusive, NS1 inh 1% and SARS PLpro yeast -2%.
COc1ccc(NC(=S)N(CCc2ccc(OC)c(OC)c2)Cc2ccccn2)cc1 was read as Pf growth 48h inconclusive, Pf growth 96h 12µM* and SARS PLpro yeast -2%.
Screening CC(=O)Nc1sc2c(c1C(c1ccncc1)N1CCOCC1)CCCC2 (stereo not drawn) returned Pf growth 48h 4.7µM*, Pf growth 96h 8.3µM* and SARS PLpro yeast 1%.
Screening CCC1CCCCN1S(=O)(=O)c1ccc(S(=O)(=O)N(Cc2cccs2)C2CC2)cc1 (stereo not drawn) returned Pf growth 48h 8.3µM*, Pf growth 96h 29%, NS1 inh 17% and SARS PLpro yeast -1%.
`O=C(Nc1cc(Cl)ccc1Oc1ccccc1)c1ccccc1F` gave Pf growth 48h inconclusive, Pf growth 96h -3%, NS1 inh -10% and SARS PLpro yeast -25%.
Screening O=C(NC1CCN(Cc2ccc3ccccc3c2)CC1)c1ccccc1 returned Pf growth 48h 11%[0.00184 µM], Pf growth 96h inconclusive, NS1 inh 2% and SARS PLpro yeast -3%.
`CSc1cc(C)c(OCC(=O)Nc2c(C)nn(C)c2C)c(C)c1` gave Pf growth 48h inconclusive, Pf growth 96h inconclusive, NS1 inh -12% and SARS PLpro yeast 3%.
COc1ccc(NC(=O)Cc2nc3ccccc3[nH]2)cc1 was read as Pf growth 48h 12µM*, Pf growth 96h inconclusive, NS1 inh inconclusive and SARS PLpro yeast 8%.
Screening COCCN(CCOC)c1nc(-c2ccccc2)nc2ccccc12 returned Pf growth 48h 13µM*, Pf growth 96h inconclusive, NS1 inh -41% and SARS PLpro yeast -3%.
`CCCCOc1ccc(/C=N/Nc2cc(N3CCOCC3)nc(C)n2)cc1` gave Pf growth 48h 0%, Pf growth 96h -18%, NS1 inh inconclusive and SARS PLpro yeast 1%.
O=C(NN1CCOCC1)c1ccc(Cl)cc1[N+](=O)[O-] was read as Pf growth 48h 5%, Pf growth 96h inconclusive, NS1 inh 14% and SARS PLpro yeast -1%.
Nc1nc(N2C(=O)C3CC=CCC3C2=O)nn1-c1ccccc1 (stereo not drawn) was read as Pf growth 48h inconclusive, Pf growth 96h 2.9µM*, NS1 inh -13% and SARS PLpro yeast 5%.
For CN(C)c1cccc(C(=O)NNC(=O)CN2C(=O)C3CC=CCC3C2=O)c1 (stereo not drawn) the results were SARS PLpro yeast 11%.
`CC(C)Cn1c(=O)c2c(nc3n2CCCN3CCc2ccccc2)n(C)c1=O` gave Pf growth 48h 5.2µM*, Pf growth 96h 7%[5.75 µM], NS1 inh -41% and SARS PLpro yeast -5%.
CN(CC1CCCO1)S(=O)(=O)c1ccc(C(=O)Nc2nc(-c3ccccn3)cs2)cc1 (stereo not drawn) was read as Pf growth 48h 12µM*, Pf growth 96h 3.3µM*, NS1 inh -33% and SARS PLpro yeast 2%.
Cc1cccc(C(=O)OCC(=O)c2ccc(CC(=O)N3CCOCC3)s2)c1C was read as Pf growth 48h -18%, Pf growth 96h -26% and SARS PLpro yeast 2%.
